# Results as given in PubChem BioAssay (EPA / NIEHS).
# Calls of active or inactive are those of the source. How the source made its calls: active means hit-call score of the fitted dose curve at least 0.9, where 1 is the maximum; inactive means score below 0.9.
# Read-out: JUN Transcription Factor, JUN (gene 3725)
# Test: LTEA_HepaRG_JUN: Life Technologies and Expression Analysis (LTEA) Assay for JUN Transcription Factor using HepaRG (AID 2283513)
# Conditions: mRNA level, 48 h; actives raise or lower the signal
# Summary of the method: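 HepaRG cells, 48 h post-plating, exposed 48 h in serum-free induction medium to 8-point half-log series (top 100 uM, 0.5% DMSO), duplicate; mRNA by qRT-PCR (TaqMan, Fluidigm), normalized to ACTB/GAPDH/POLR2A; bidirectional fit vs DMSO.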
row,SMILES,outcome
1,Nc1ccc(C(=O)O)cc1,inactive
2,C1CNCCN1,inactive
